Rin1-Abl PPI inh: blocks binding of human Rin1 to Abl; P00519+Q13671; TR-FRET Rin1/Abl binding, biochemical; inhibition, % at 7.35 µM; 360,000 tested, 0.4% active; AID 588664; in the data active means inhibition above about 5%, passing the limit was not always enough
Calb FLC: affects C. albicans growth with fluconazole | C. albicans CaCi-2 (fluconazole-resistant clinical isolate) + fluconazole, Alamar Blue growth, 48 h | growth inhibition, % (concentration not given with the values) | 300,000 tested, 0.57% active;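 active means growth inhibition above about 58% in most replicates, limit read from the data, passing the limit was not always enough; inconclusive means exactly half the replicates above a set limit; inactive means most replicates below a set limit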;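 further: all wells also contain fluconazole at 8 µg/ml as a sub-toxic cotreatment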
PfM18AAP inh-1: blocks P. falciparum M18 aspartyl aminopeptidase | recombinant PfM18AAP, H-Glu-NHMec fluorogenic cleavage | inhibition, % at 7.35 µM | 290,000 tested, 1.2% active | AID 1822;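 active means inhibition above the campaign mean inhibition over all tested compounds plus 3 SD, cut at about 28% in these data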
CTSL1 counter-1: blocks F. hepatica cathepsin L1 in PFM18AAP counter-screen | recombinant F. hepatica cathepsin L1, Z-Leu-Arg-MCA fluorescence | inhibition, % at 5.96 µM | 300,000 tested, 0.49% active;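 active means inhibition above the mean of all tested compounds plus 3 SD, set per screening campaign, cut at about 17% in these data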
PfM18AAP inh-2: confirmation of Plasmodium falciparum M18 aspartyl aminopeptidase inhibitors. inhibition, % at 7.35 µM. shares compounds with PfM18AAP inh-1. AID 2170. 2,400 tested, 28% active. recombinant PfM18AAP, H-Glu-NHMec fluorogenic cleavage;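 active means mean inhibition over replicate wells above the hit cutoff set for the earlier primary screen, cut at about 29% in these data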
CTSL1 counter-2: Cathepsin L (human) inhibition, confirmation | shares compounds with PfM18AAP inh-1 | purified cathepsin L1, Z-Leu-Arg-MCA fluorescence | inhibition, % at 5.96 µM | 2,400 tested, under 10 active | AID 2178;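 active means average inhibition across replicates above the hit cutoff set in the earlier primary screen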
Rin1 Abl conf: confirmation of inhibitors of human Rin1-Abl interaction | 1,300 tested, 49% active | inhibition, % at 7.35 µM | AID 602124 | shares compounds with Rin1-Abl PPI inh | TR-FRET Rin1-Abl binding, purified proteins
GFP quencher: quenches GFP fluorescence, counter-screen for Rin1-Abl inhibitors; shares compounds with Rin1-Abl PPI inh; inhibitors/quenchers counterscreen; inhibition, % at 6.75 µM; 1,300 tested, 8.5% active;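 further: ABL1-eGFP fusion protein alone without its partner RIN1-SBP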
Hits are given with their value; . = inactive; ? = inconclusive; / = no result shown. Sampled rows, rich in hits. Any-hit rate of the full collection: about 2.1%. Unless noted, no stated cut-off is given here; in the data, active means inhibition above about 6.5%; inactive means the rest.

SMILES	Rin1-Abl PPI inh	Calb FLC	PfM18AAP inh-1	CTSL1 counter-1	PfM18AAP inh-2	CTSL1 counter-2	others
COc1cc(/C=C2\C(=O)NC(=O)N(c3ccccc3)C2=O)cc(OC)c1O	.	.	36	.	.	.
COc1ccc(C(C)=O)cc1CC(C(=O)c1ccc(Br)cc1)N(C)C (stereo not given)	.	.	.	.	/	/
COCCOC(=O)c1c(N)n(Cc2ccc(OC)cc2)c2nc3ccccc3nc12	.	.	35	.	.	.
Cc1nc2cc([N+](=O)[O-])ccc2c(=O)n1-c1cccc(Br)c1	.	.	/	.	/	/
O=C1NC(=O)C(=Cc2ccc(Sc3ccccc3)o2)C(=O)N1	.	.	.	.	/	/
COC(=O)C(O)(c1ccc(N=Cc2ccccc2O)c(C)c1)C(F)(F)F (stereo not given)	.	.	.	.	/	/
CN1CCN2c3ccc(N)cc3CC3(C(=O)NC(=O)NC3=O)C2C1 (stereo not given)	.	.	44	/	.	.
O=C1NC(=O)C(=Cc2ccc(-c3ccc(F)cc3O)o2)C(=O)N1	.	.	51	.	58	.
NC(=O)c1cn(C2CCCCC2)c2ccccc2c1=O	10	.	.	.	/	/	Rin1 Abl conf=11;GFP quencher=.
NNc1n[nH]c(=S)n1N	.	.	42	.	40	.
COc1ccccc1-n1c(O)c(/C=C2\C=Nc3ccccc32)c(=O)[nH]c1=O	.	.	40	.	43	.
COC(=O)C1=C(c2cc3ccccc3s2)C[C@@H]2CC[C@H]1N2C(=O)N1CCCCC1	.	.	/	.	/	/
O=C1NC(=O)N(Cc2ccco2)C(=O)/C1=C/C=C/c1ccco1	.	.	35	.	.	.
C[C@]12CC[C@@H](O)CC1=CC(=O)C1C2CC[C@]2(C)C(=O)CCC12 (stereo not given in full)	.	/	/	/	/	/
O=C1NC(=O)C(=Cc2cn(CCOc3ccc4c(c3)OCO4)c3ccccc23)C(=O)N1	.	.	.	.	/	/
Oc1ccc(CC2CC3CCN2CC3)cc1O (stereo not given)	.	.	57	.	.	.
O=C(O)C1C2CC3CC(C2)CC1(n1ncc(N2CCC4(CC2)OCCO4)c(Cl)c1=O)C3 (stereo not given)	.	.	.	.	/	/
N#Cc1c(/N=C/c2c(O)n(Cc3ccco3)c(=O)[nH]c2=O)sc2c1CCCC2	.	.	37	.	.	.
Cn1cccc1/C=C1\C(=O)NC(=O)N(Cc2ccco2)C1=O	.	.	.	/	/	/
O=C1NC(=O)C(=Cc2ccc(-c3ccc(S(=O)(=O)N4CCOCC4)cc3)o2)C(=O)N1	.	.	.	.	/	/
COc1ccc(-n2c(/C=C/c3ccc(O)c(O)c3)nc3ccccc3c2=O)cc1	.	.	63	.	45	.
CN1C(=O)N(C)C(=O)C2(Cc3cc(N)ccc3N3CCN(c4ccccc4F)CC32)C1=O (stereo not given)	/	.	.	.	/	/
CCN(CC)C(=O)Cn1cc(/C=C2\C(=O)NC(=O)N(c3ccccc3F)C2=O)c2ccccc21	.	.	35	.	.	.
COC(=O)C1=C(c2cccc(OC)c2OC)C[C@@H]2CC[C@H]1N2C(=O)N1CCC(C)CC1	.	.	/	.	/	/
CN1C(=O)C(=Cc2coc3ccccc3c2=O)C(=O)N(C)C1=O	.	.	.	.	/	/
SMILES	Rin1-Abl PPI inh	Calb FLC	PfM18AAP inh-1	CTSL1 counter-1	PfM18AAP inh-2	CTSL1 counter-2	others
COc1ccc(Cl)cc1C(=O)C1CCCN(Cc2cnc(C)s2)C1 (stereo not given)	.	.	.	.	/	/
O=C(O)Cn1cc(/C=C2\C(=O)NC(=O)N(c3ccc(Cl)cc3)C2=O)c2ccccc21	.	.	.	.	/	/
Cc1cccc(NC2=NCCCS2)c1	.	.	.	.	/	/
CN(C)C1C(=O)C(C(N)=O)=C(O)C2(O)C(=O)C3=C(O)c4c(O)cccc4C(C)(O)C3C(O)C12 (stereo not given)	25	/	56	.	.	.	Rin1 Abl conf=.;GFP quencher=.
CCc1ccc(N2C(=O)NC(=O)/C(=C\c3cc(C)n(-c4cc(C(=O)O)cc(C(=O)O)c4)c3C)C2=O)cc1	.	.	32	.	.	.
C[C@]12CC[C@@H]3c4ccc(O)c(O)c4CC[C@H]3[C@@H]1CC[C@@H]2O	.	/	57	.	92	.
Cn1cc(/C=C2\C(=O)NC(=O)N(c3ccccc3)C2=O)c2ccccc21	.	.	35	.	39	.
Cn1cnc(CCN)c1	.	.	/	.	/	/
COc1ccc(OC)c(-n2c(O)c(/C=C3\C=Nc4ccccc43)c(=O)[nH]c2=O)c1	.	.	.	.	/	/
C[C@H](NC(=O)N1C[C@H]2C[C@@H](C1)c1cccc(=O)n1C2)C(=O)Nc1ccccc1F	.	.	.	.	/	/
CC(C)(C)c1ccc(O)c(N=Cc2c(O)ccc3ccccc23)c1	.	.	89	.	45	.
CCCC/C(=N\O)c1c[nH]c2ccccc12	.	.	.	.	/	/
O=C1NC(=O)C(=Cc2coc3ccc(O)cc3c2=O)C(=O)N1	.	.	39	.	.	.
CN1C(=O)C(Cc2ccc3c(c2)OCO3)C(=O)N(C)C1=O	/	.	34	.	.	.
O=c1c2ccccc2[se]n1-c1ccccc1	.	/	94	.	96	.
COC(=O)C1=C(c2ccc(C(C)=O)cc2)C[C@@H]2CC[C@H]1N2C(=O)N1CCCCC1	.	/	/	/	/	/
COc1cc2c(cc1/C=C/[N+](=O)[O-])OCO2	.	.	38	/	.	.
O=C1NC(=O)C(=Cc2ccc(-c3ccc(Cl)cc3)o2)C(=O)N1	.	.	33	.	.	.
CCOc1cc2c(cc1OCC)-n1cccc1C(c1ccc(F)c(OC)c1)NC2 (stereo not given)	.	.	.	.	/	/
Cc1ccc(N2C(=O)NC(=O)/C(=C\c3cc(C)n(-c4cc(C(=O)O)cc(C(=O)O)c4)c3C)C2=O)cc1	.	.	.	.	/	/
C=CCn1cc(C=C2C(=O)NC(=O)NC2=O)c2ccccc21	.	.	54	.	33	.
CN(C)CC(C(=O)Cc1ccccc1)c1ccccc1 (stereo not given)	.	/	/	/	/	/
Cc1ccc(-c2nc(CS(=O)CC(=O)N3CCC4(CC3)OCCO4)c(C)o2)cc1 (stereo not given)	.	?	.	.	/	/
CCN(CC)c1ccc(N=Cc2c(O)n(Cc3ccco3)c(=O)[nH]c2=O)cc1	.	.	42	.	.	.
COc1ccc(OC)c(N=Cc2c(O)[nH]c(=O)[nH]c2=O)c1	.	.	.	.	/	/

From PubChem
